For 49 compounds, activity change, negative = inhibition results are on record in PubChem BioAssay AID463254 (National Center for Advancing Translational Sciences (NCATS), 2010).

The whole screen tested about 330,000 compounds, of which about 40 (0.01%) were called active. What follows is part of a selection rich in actives, with near analogues and random picks from the rest. Unmarked numbers belong to inactive results. Calls follow the shape of the dose curve; as a rule, active = well fitted inhibition curve with a large enough effect; inconclusive = small, poorly fitted or top-dose-only effect, or effect the other way; inactive = flat fitted curve, though single readings scatter.

Sequence of Ubiquitin carboxyl-terminal hydrolase 2 (Homo sapiens) (O75604 whole entry, looked up): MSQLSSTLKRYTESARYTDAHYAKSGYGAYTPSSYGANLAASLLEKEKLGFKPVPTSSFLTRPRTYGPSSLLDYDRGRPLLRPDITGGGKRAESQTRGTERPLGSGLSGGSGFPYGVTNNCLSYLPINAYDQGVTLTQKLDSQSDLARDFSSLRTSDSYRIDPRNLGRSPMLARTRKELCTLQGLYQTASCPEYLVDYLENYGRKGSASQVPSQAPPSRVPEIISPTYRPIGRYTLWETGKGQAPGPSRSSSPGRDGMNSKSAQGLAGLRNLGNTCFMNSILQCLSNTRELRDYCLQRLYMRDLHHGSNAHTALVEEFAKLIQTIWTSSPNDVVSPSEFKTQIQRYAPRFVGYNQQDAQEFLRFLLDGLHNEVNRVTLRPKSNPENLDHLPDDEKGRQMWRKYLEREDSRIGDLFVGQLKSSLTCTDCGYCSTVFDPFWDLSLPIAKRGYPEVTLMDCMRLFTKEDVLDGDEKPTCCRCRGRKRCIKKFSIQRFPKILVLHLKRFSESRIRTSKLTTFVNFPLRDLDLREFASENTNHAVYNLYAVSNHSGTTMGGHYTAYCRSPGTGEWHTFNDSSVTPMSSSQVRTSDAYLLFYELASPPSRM

In this test the target is Ubiquitin carboxyl-terminal hydrolase 2 (Homo sapiens) (UniProt O75604). Briefly: qHTS Assay for Inhibitors of Ubiquitin-specific Protease USP2a Using CHOP2 as the Reporter.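 Also: plate controls were DMSO wells for no effect and full inhibition by NEM control for full effect.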 To be noted: USP2 core, Ub-CHOP2 coupled fluorogenic reporter, 485/531; series mostly up to 38.3 µM. The text has this:
NIH Molecular Libraries Screening Centers Network [MLSCN] NIH Chemical Genomics Center [NCGC] MLSCN Grant: XO1-MH079852-01 PI Name: Nicholson, Ben. Progenra Inc, Malvern, PA NCGC Assay Overview: Homeostasis of cellular proteins is maintained through a combination of synthesis and degradation. The pathway that accounts for the majority of protein degradation is the ubiquitin-proteasomal pathway. Ubiquitin (Ub) is highly conserved in all cells and the generation of a multi-Ub chain typically targets proteins for degradation by the proteasome. However, ubiquitination is highly reversible and dynamic. Deubiquitination, the reverse process, is catalyzed through the action of enzymes referred to as isopeptidases or deubiquitinating enzymes (DUBs). This group of enzymes is collectively responsible for maintaining adequate pools of free ubiquitin and regulating the ubiquitination status of cellular proteins. The class of DUBs referred to as the ubiquitin-specific proteases (USP) family functions endoproteolytically to cleave Ub chains from a wide range of protein substrates. USP2a deubiquitinates fatty acid synthase (FASN) which has recently been identified as an emerging oncology target. To identify inhibitors of USP2a a cell-free assay was employed. […] The reporter enzyme chosen is an enterokinase called CHOP2, which is activated when the Ub is cleaved by USP2. The free and now activated reporter can subsequently act on its reporter substrate. Thus, this coupled assay gives a fluorescent read-out at excitation/emission wavelengths of 485/531. The assay was developed by Progenra, Inc. and has been licensed for sale by LifeSensors, Inc. as Ub-CHOP2-Reporter-Kit (#PR1101).
NCGC Assay Protocol Summary: The assay buffer, prepared fresh at the day of the assay, contains 20mM Tris-HCl pH 8.0, 2mM CaCl2, 2mM beta-Mercaptoethanol, 0.05% CHAPS. 3ul of 20nM (10nM final) USP2 core, which is stored on ice, is dispensed into a medium-binding black solid Kalypsys 1,536 well plate using the Kalypsys dispenser. The assay plate is then pinned with 23nL compound with the Kalypsys pintool in columns 5-48. The controls are pinned as follows: column 1 two-fold dilutions of 2M NEM in duplicate; column 2 2M NEM (final concentration 38.2mM); column 3&4 DMSO. The assay plate is incubated at RT for 30min. Subsequently, 1.5uL of 100nM (25nM final) Ub-CHOP2 and 1.5uL of 100nM (25nM final) Reporter Substrate (both stored on ice and protected from light) were dispensed into the plate using the Kalypsys dispenser. Plates were read after 60min RT incubation on a ViewLux (Perkin Elmer) plate reader using the following wavelengths Ex 485nm /Em 531nm. Data were normalized to the to AC100 inhibition (NEM). Concentration-response curves were fitted to the normalized data and the concentration-response curves were then classified based on curve quality (r2), response magnitude and degree of measured activity. The time zero reading was used to flag fluorescence artifacts. Keywords: ubiquitination, deubiquitination, proteases, profluorescent, MLSMR, MLPCN, NIH Roadmap, qHTS, NCGC
Background: Quantitative high-throughput screening tests each substance at several concentrations.
`Cc1ccc(S(=O)(=O)CC(=O)Nc2sc(C)c(C)c2C(N)=O)cc1`: the activity change, negative = inhibition result is “inactive”. The result for `COc1ccc2c3c(c(=O)oc2c1)C1O[C@](CCCCN2C(=O)c4ccccc4C2=O)(Cc2c1ccc1ccccc21)O3` reads 0.0315% [at 7.66 µM]; that for `Cn1c(SCC(=O)Nc2nccs2)nnc1-c1cccnc1`, “inactive”; that for `CCN(CC)C(=O)CSc1nnc(-c2ccc(S(=O)(=O)NCc3ccccc3Cl)cc2)o1`, “inactive”.

In the case of `Cn1c(CC(=O)NNC(=O)c2ccccc2F)nc2ccccc21`, the activity change, negative = inhibition result was “inactive”.

Consider `CCOc1ccc(NS(=O)(=O)c2ccc(C(=O)NC3CCN(Cc4ccccc4)CC3)cc2)cc1`, for which the activity change, negative = inhibition result is “inactive”. On to `Cc1cccc(N2CCN(Cc3nc(C4CC4)no3)CC2)n1`, for which the activity change, negative = inhibition result is “inactive”. Turning to `CC(c1ccco1)N(C(=O)Nc1ccccc1)C1CCCCC1` (centres undefined), the activity change, negative = inhibition result is “inactive”. The value for `CCOC(=O)N1CCN(S(=O)(=O)c2ccc3c(c2)C(C)C(=O)N3)CC1` (centres undefined) was “inactive”.

With `COc1ccc(C2COC(=O)C2=N)c(NC(=O)c2ccccc2)c1` (centres undefined), the activity change, negative = inhibition entry was “inactive”. The value for `COc1cc(C)c(S(=O)(=O)N2CCOCC2)c(C)c1C` was “inactive”; that for `CCN(CC)C(=O)CSC(Nc1cccc(F)c1)=C(C#N)C#N` was “inactive”. For `CCCCN=C(N)/C(C(=O)OCC)=C(\O)c1ccc(OC)cc1`, the activity change, negative = inhibition result was “inactive”. For the compound `CC(C)N1C(=O)N(c2ccccc2)C(C)(O)CC1(C)C` (centres undefined), the activity change, negative = inhibition entry is “inactive”. `CN(C(=O)CCn1c(=S)oc2ccccc21)C1CCCCC1`: the activity change, negative = inhibition result was “inactive”. For the compound `Cc1ccc(C(=O)N/C(=C/c2ccco2)C(=O)NCCc2c[nH]c3ccccc23)cc1C`, the activity change, negative = inhibition result was “inactive”. With `O=C(Oc1ccc([N+](=O)[O-])cc1)c1ccc(Cl)c(S(=O)(=O)N2CCCCC2)c1`, the activity change, negative = inhibition entry is “inactive”.

For `COc1cccc(/C=C(/CC(=O)Nc2ccc(N3CCOCC3)cc2)c2nc3ccccc3s2)c1`, the activity change, negative = inhibition entry is “inactive”. The result for `CC(C)NC(=O)C(=O)NCCCOC(C)C` reads “inactive”. As for `Cc1sc(NC(=O)C2C3CCC(O3)C2C(=O)O)c(C(=O)OC(C)C)c1-c1ccc(Cl)cc1` (centres undefined), the activity change, negative = inhibition entry was “inactive”. The result for `CC(C)C(C)(C#N)NC(=O)CSc1nncn1-c1ccccc1` (centres undefined) reads “inactive”; that for `O=C(CCS(=O)(=O)c1ccccc1Cl)Nc1ccc(S(=O)(=O)Nc2ncccn2)cc1`, “inactive”; that for `O=C(c1cccs1)n1nc(NCc2ccccc2)nc1NCc1ccccc1`, “inactive”. On to `O=C(CSc1ncnc2c1oc1ccccc12)NC1CCCC1`, for which the activity change, negative = inhibition result is “inactive”. With `C[C@@]12C(=O)N(c3cccc(Br)c3)C(=O)N1[C@H](c1ccc(Cl)cc1)[C@@H]1C(=O)N(C3CCCCC3)C(=O)[C@@H]12`, the activity change, negative = inhibition entry was “inactive”.

In the case of `CS(=O)(=O)c1ccc(-c2nnn(CC(=O)Nc3ccc4c(c3)OCCO4)n2)cc1`, the activity change, negative = inhibition result is “inactive”. As for `Cc1ccc(NC2=C(Cl)C(=O)OC2OC(=O)c2ccccc2C)cc1` (centres undefined), the activity change, negative = inhibition entry was “inactive”. In the case of `C=CC[n+]1c(-c2ccc(C)cc2)csc1NNC(=O)Nc1ccccc1`, the activity change, negative = inhibition result was “inactive”. Consider `COc1ccccc1/C=C/C(=O)OCC(=O)NC1CCCCCC1`, for which the activity change, negative = inhibition result was “inactive”. Consider `COC(=O)c1ccccc1Oc1c(F)c(F)nc(N2CCOCC2)c1F`, for which the activity change, negative = inhibition result was “inactive”.

For the compound `C/C(=N\NC(=O)NC1CCCCC1)c1ccc(OC(F)F)cc1OC(F)F`, the activity change, negative = inhibition entry was “inactive”. Regarding `CCOC(=O)c1c(CNCc2ccccc2F)c2sc(C)cc2n1C`, the activity change, negative = inhibition entry was “inactive”. In the case of `O=c1[nH]c(=S)[nH]c2[nH]c(=S)[nH]c12`, the activity change, negative = inhibition result is “inactive”. For `CCCCNC(=O)C(C)N(CCN(C)C)C(=O)CCCCCN1C(=O)NC(c2ccc(Cl)cc2)C(C(=O)OCc2ccccc2)=C1C` (centres undefined), the activity change, negative = inhibition entry is “inactive”. For `Cc1cc(-c2n[nH]c(=S)n2/N=C/C(Br)=C/c2ccccc2)n[nH]1`, the activity change, negative = inhibition entry was “inactive”.

Turning to `COc1ccc(C(=O)/C=C/c2ccc(-c3ccccc3)cc2)cc1CSCC(=O)O`, the activity change, negative = inhibition entry is “inactive”.

`CC(=O)C1=C(C)NC(=O)NC1c1cc(Br)ccc1OCC#N` (centres undefined): the activity change, negative = inhibition entry was “inactive”. As to `CC1CCN(C(=O)c2ccc(S(=O)(=O)Cc3cc(F)ccc3F)c([N+](=O)[O-])c2)CC1`, the activity change, negative = inhibition entry was “inactive”. The result for `CCOC(=O)c1cc(-c2ccc(Cl)s2)nc2c1c(C)nn2C` reads “inactive”; that for `COc1ccc(NC(=O)CN(C)C(=O)c2cccc(S(=O)(=O)N3CCN(c4ccccc4)CC3)c2)cc1`, “inactive”; that for `O=C(CCl)Nc1ccc(Sc2ccc(NC(=O)CCl)cc2)cc1`, “inactive”. The result for `COc1ccc(C(=O)C2CCCN(C(=O)c3cc(C)on3)C2)cc1F` (centres undefined) reads “inactive”. For the compound `Cc1coc2c(O)cc3c(c12)OC1(N2CCCCC2)C(=O)NCCCC31` (centres undefined), the activity change, negative = inhibition result is “inactive”. The result for `CC(=O)c1ccc(NC(=O)C2CCCN2S(=O)(=O)c2cccs2)cc1` (centres undefined) reads “inactive”; that for `COc1ccccc1-n1c(C)nc2cc(C(=O)NCc3ccc4c(c3)OCO4)ccc21`, “inactive”; that for `CCC(=O)Nc1c(S(=O)(=O)c2ccccc2)c2nc3ccccc3nc2n1Cc1ccccc1`, “inactive”. The result for `CCOC(=O)c1sc(NC(=O)CSc2nc3c(c(=O)n2-c2ccccc2)SCC3)c(C(=O)OCC)c1C` reads “inactive”.

Turning to `Cc1ccc(C(=O)Nc2nnc(C3=COCCO3)o2)cc1C`, the activity change, negative = inhibition result is “inactive”. As to `N#CCC(=O)Nc1ccc(C(=O)OCC(=O)Nc2sc3c(c2C#N)CCCC3)cc1`, the activity change, negative = inhibition entry is “inactive”.
